# Hits are enriched below; roughly 4.8% of the tested compounds scored in any of these assays.
# SMARCA2 activ: increases SMARCA2 function in MMTV reporter cells; MG213 cells, MMTV-luciferase reporter, dexamethasone, overnight; activation, % at 9.1 µM; 1% of 370,000 active; AID 652017; in the data active = activation above about 7.8%;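 note: 0% = vehicle wells and 100% = reference activator wells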
# hcDAF-12 act: activates DAF-12 receptor from parasite H. contortus; HEK293 hcDAF-12 lit1-tk-luc reporter, luminescence; 0% DMSO, 100% Δ7-dafachronic acid; activation, % at 6.8 µM; 1.4% of 370,000 active;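 active = activation above the mean of all tested compounds plus 3 SD, cut at about 5.5% in these data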;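 note: 100% = response to 3 µM Δ7-dafachronic acid high control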
# DAX1 inh-1: inhibitors of human orphan nuclear receptor DAX1 (NR0B1); P51843; HEK293 Gal4-DAX1 luciferase reporter, luminescence; inhibition, % at 6.75 µM; 0.99% of 340,000 active;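 active = inhibition above the mean over all tested compounds plus 3 SD, cut at about 4.2% in these data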;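 note: 0% = DAX1-transfected cells with DMSO and 100% = empty-vector control cells with DMSO; inhibition shows as a rise in luminescence from relieved DAX1 repression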
# Target sequence (P51843 207-470 limits assumed): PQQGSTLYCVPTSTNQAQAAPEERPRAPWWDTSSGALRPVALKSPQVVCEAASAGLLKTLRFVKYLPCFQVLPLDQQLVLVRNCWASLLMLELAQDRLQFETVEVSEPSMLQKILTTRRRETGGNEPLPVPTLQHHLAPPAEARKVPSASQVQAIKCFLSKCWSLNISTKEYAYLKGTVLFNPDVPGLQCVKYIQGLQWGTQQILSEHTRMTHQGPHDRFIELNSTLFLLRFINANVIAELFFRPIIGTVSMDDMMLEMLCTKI
# hgDAF12 agonist: agonists of H. glycines DAF-12 nuclear receptor; HEK293 GAL4-hgDAF12 UAS-luciferase reporter, agonist luminescence; normalized to butyrate control; activation, % at 6.8 µM; 1.8% of 370,000 active;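 active = activation above a cutoff set at the mean of all screened compounds plus 3 SD, cut at about 10% in these data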;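 note: 0% = DMSO wells and 100% = sodium butyrate wells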
# ssDAF12 agonist: activates DAF-12 receptor from parasite S. stercoralis; 1% of 370,000 active; HEK293 ssDAF-12/GRIP1 lit1-tk-luc reporter, luminescence; % of 3 µM dafachronic acid response; activation, % at 6.8 µM;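 active = activation above the mean over all tested compounds plus 3 SD, cut at about 0.9% in these data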;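 note: 0% = DMSO-only wells and 100% = 3 µM delta7-dafachronic acid wells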
# DAX1 inh-2: DAX1 (NR0B1) inhibition, primary screen | HEK293T StAR-luciferase reporter, SF-1/DAX-1 repression relief | inhibition, % at 6.8 µM | 1.1% of 370,000 active | AID 652010;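 active = inhibition above the mean over all tested compounds plus 3 SD, cut at about 3.6% in these data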;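 note: 0% = DAX-1 cells with DMSO and 100% = cells lacking DAX-1 with DMSO; higher inhibition means more luminescence from relief of DAX-1 repression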
# * hit, by the source's call; / = not tested or not shown.
SMILES,SMARCA2 activ,hcDAF-12 act,DAX1 inh-1,hgDAF12 agonist,ssDAF12 agonist,DAX1 inh-2
O=C(COc1ccc2ccccc2c1)Nc1ccncc1,-4.6,-2.4,-1.9,-4.1,-2.3,-3.0
O=C(Nc1ccc(F)cc1)NC1CCCCCCC1,5.9,-0.1,0.2,12.4*,-0.7,3.6
O=C(OCc1ccccc1)c1c(-c2ccccc2)oc2c1C(OCCO)CCC2 (stereo not given),-2.3,0.8,/,0.7,1.5*,-1.1
CC(C)c1ccc(NC(=S)NNC(=O)c2cccs2)cc1,4.2,0.7,3.5,11.4*,-0.5,1.7
COC(=O)c1cn[nH]c1NC(=S)Nc1ccc(C)cc1Cl,-2.0,5.1,0.0,7.8,-1.1,4.2*
COc1ccc(CCNCC(=O)Nc2c(C)cc(C)cc2C)cc1OC,-4.0,-2.2,0.5,0.2,-1.6,0.2
O=C(Nc1nc(-c2cccs2)cs1)c1ccco1,5.6,3.8,2.5,10.8*,-0.2,4.1*
N#C/C(=C\c1ccc(N2CCOCC2)o1)C(=O)NCC1CCCO1 (stereo not given),0.6,-1.7,-0.8,1.5,12.4*,0.4
COCC1CCN(C(=O)c2oc3c(F)cccc3c2C)C1 (stereo not given),-1.8,-1.7,-1.2,1.7,-1.4,0.1
CCCCN(CC)CCNC(=O)c1cc2c(=O)n(CC)c3ccccc3c2s1,4.1,2.5,2.9,-2.0,-0.4,0.8
CN(C)S(=O)(=O)c1ccc(NC(=O)/C=C/c2ccccc2Cl)cc1,-0.6,-2.0,-0.6,6.9,-1.4,-0.8
Cc1ccccc1NC(=O)COc1ccc(Br)cc1CNCCCO,5.5,1.8,5.2*,0.1,-0.3,0.0
O=P(OC1CCCCC1)(OC1CCCCC1)C(O)c1cccnc1 (stereo not given),-4.2,5.9*,2.2,2.6,0.6,0.8
Cc1ccc2c(c1)NC(=O)C(CC(=O)NCCCN1CCCCC1C)O2 (stereo not given),2.0,2.9,1.3,2.1,-0.7,-0.5
c1cncc(CNc2cccc(-c3nc4ccccc4[nH]3)c2)c1,4.8,3.8,-0.7,10.7*,-1.4,1.0
O=C(/C=C/c1nc2ccccc2s1)N1CCCCCC1,6.1,1.5,0.2,11.1*,-0.6,2.7
CN(CC1CCCN(CCc2ccc(Cl)cc2)C1)C(=O)C(=O)c1ccco1 (stereo not given),-1.0,-0.5,-0.3,-4.1,-1.4,0.0
O=C1NC(=S)SC1=Cc1cccs1,-0.2,1.8,0.0,-0.4,-1.2,0.1
CCN(CC)S(=O)(=O)c1ccc(NN)nc1,1.2,-1.9,-0.4,-2.5,1.4*,0.4
Cc1cc(/C=N/NC(N)=S)c(C)n1-c1ccc(Cl)c(Cl)c1,-0.5,-3.1,-3.1,-0.4,-1.4,-2.0
Cc1onc(-c2ccccc2)c1C(=O)NNC(=O)c1ccccc1,-0.1,3.1,0.2,-0.4,1.1*,-0.5
O=C(NCCc1ccccc1)c1ccc(S(=O)(=O)N2CCCCC2)cc1,-1.9,-2.1,0.9,0.2,-1.6,-0.1
CCOc1ccc(OCCC(=O)OCC(=O)Nc2ccc(N3CCOCC3)cc2)cc1,-1.6,-0.6,0.0,1.4,-0.7,-0.7
COc1ccc(OCC(=O)C2CC2)c(C#N)c1,-1.4,2.4,7.2*,1.5,0.2,0.1
CN([C@@H](C(=O)OC(C)(C)C)c1ccccc1)S(=O)(=O)c1cccc(S(=O)(=O)N(C)[C@@H](C(=O)OC(C)(C)C)c2ccccc2)c1,-0.2,0.5,-0.3,3.8,-0.7,0.9
SMILES,SMARCA2 activ,hcDAF-12 act,DAX1 inh-1,hgDAF12 agonist,ssDAF12 agonist,DAX1 inh-2
Cc1c(C(=O)OCC(C)(C)CN(C)C)oc2ccccc12,2.8,0.0,2.2,7.1,-0.7,4.0*
O=c1oc(-c2ccccc2)nc2sc3c(c12)CCCC3,1.1,1.9,0.6,-0.3,-0.3,-0.4
C(=C\c1ccccc1)/CSc1nc2ncccc2[nH]1,-1.3,0.9,4.5*,5.3,0.0,0.5
Cc1ccc(CCNC(=O)C2CCC(=O)N(Cc3ccccc3F)C2)o1 (stereo not given),2.5,4.2,-0.2,9.8,-0.5,4.1*
CC(C)c1ccc(-c2nnc(N)s2)cc1,7.1,6.0*,3.7,11.3*,0.4,1.9
CC(CN1CCOCC1)OC(=O)c1ccc2c(c1)OCCO2 (stereo not given),4.4,4.2,1.6,10.7*,-0.2,1.0
O=c1c2ccccc2c(-c2ccccc2)nn1-c1ccccc1,0.0,-1.1,/,-1.1,-1.4,-0.8
COc1ccccc1N1C(=O)S/C(=C\c2cccs2)C1=O,1.0,5.4,-0.8,3.9,1.0*,-0.4
Cc1nc2sc(-c3ccccc3)cc2c(=O)n1/N=C/N(C)C,4.8,2.5,2.3,10.6*,0.9*,2.6
O=C(NCc1ccc2c(c1)OCO2)c1ccc(Br)s1,-2.0,-0.8,-1.2,0.8,-0.7,-0.4
Cc1cccc(C(=O)NCC(=O)OCC(=O)NC2CCCCCCC2)c1,-1.8,1.1,-1.2,-0.5,-1.7,1.8
COc1ccc(Cl)cc1S(=O)(=O)NC(C)C(=O)NCc1ccccn1 (stereo not given),-1.1,-1.5,-1.5,-0.6,-1.4,0.2
Nc1nc(SCc2ccccc2)cc(SCc2ccccc2)n1,-0.9,2.0,0.5,11.8*,-0.2,3.1
COc1ccc(Nc2nc3ccccc3n2C)cc1,2.6,5.3,6.4*,12.0*,-0.2,0.9
O=C(COc1ccccc1)NC(=S)Nc1ccc2c3c(cccc13)CC2,0.8,-0.4,-0.8,-2.0,-0.9,-0.4
CCOC(=O)CON1C(=O)C(C)(C)N(OCC(=O)OCC)C(=O)C1(C)C,1.1,-0.5,-0.4,-0.9,1.0*,0.8
CCOC(=O)/C(=C\c1c[nH]c2ccccc12)NC(C)=O,-2.3,3.0,0.3,-2.9,1.4*,0.1
Clc1cccc(OCc2nc(-c3ccncc3)no2)c1,1.8,1.0,0.8,2.6,-1.1,-0.4
CC(=O)Nc1ccc(NC(=O)CCN2C(=O)c3ccccc3C2=O)cc1,3.9,-1.7,-0.2,1.6,-1.0,0.6
Cc1cccc(NC(=O)C2CCCN2C(=O)OCC(C)C)c1 (stereo not given),-0.3,1.1,0.1,-0.6,-1.1,0.7
O=C(/C=C/c1ccc(F)cc1)N1CCc2ccccc2C1,4.0,3.5,0.5,4.8,-0.2,3.8*
CCOc1cc(-c2noc(-c3cccnc3)n2)ccc1OC,-6.0,-1.1,4.6*,0.8,-1.3,0.5
Cc1ccc(-n2nc3c(c2NC(=O)c2ccco2)CS(=O)(=O)C3)cc1,-1.1,1.8,-0.1,-1.9,-0.8,-0.6

# Assay outcomes from PubChem BioAssay.
